Experimental data taken from PubChem BioAssay (Tox21).
Results filed as inconclusive are left out. A call without a number means that no potency is given here. Values without a mark were called inactive. The source made the active and inactive calls. Calls come from the whole dose curve; as a rule, active = well fitted cell-killing curve with a large enough effect in the repeat runs; inconclusive = weak or mixed curves, or effect the other way; inactive = flat fitted curve, though single readings scatter.

Experiment: qHTS assay to identify small molecule antagonists of the retinoid acid receptor (RAR) signaling pathway - cell viability counter screen (AID 1159551); note: nearly all actives have a fitted effect of over 35% in size
Settings: C3RL4 cells viability, ATP luminescence (CellTiter-Glo), 6 h; series mostly up to 92.4 µM
From the text: U.S. Tox21 Program National Center for Advancing Translational Sciences [NCATS] NIH Chemical Genomics Center [NCGC] U.S. Environmental Protection Agency [EPA] National Institutes of Environmental Health Sciences [NIEHS] National Toxicology Program [NTP] U.S. Food and Drug Administration [FDA] Tox21 Assay Overview: All-trans Retinoic acid (atRA) is the potent natural metabolite of retinol and plays an important role in normal embryonic development and maintenance of cellular phenotype in adult animals. atRA is the activating ligand for the retinoic acid receptors (RARs) which form heterodimers with retinoid X receptors (RXRs) on the retinoic acid response element (RARE). Through activation of the RAR/RXRs nuclear receptors, atRA regulates the transcription of a large number of protein-coding genes and regulatory RNAs. Intracellular levels of atRA are controlled by the retinol signaling pathway (RSP) that regulates the biosynthesis and catabolism of atRA to maintain physiological levels. Chemicals that interfere with the RSP can cause abnormal intracellular levels of atRA and therefore are potential developmental toxicants. To assess compounds for the potential adverse effect on embryonic development through interfering with retinol signaling, a cell-based RARE luciferase reporter gene assay was used. C3RL4 cell line (OARSA/CFSAN/FDA, Laurel, MD) was used to screen Tox21 10K compound library for identifying inhibitors of the RSP. Also cytotoxicity was assessed by determining the viability of cells based on the quantitation of ATP.
Tox21 Assay Protocol Summary: C3RL4 cells were seeded at 1,000/well in 4 uL of assay medium into white solid 1,536-well tissue culture plates (Greiner Bio-One North America Inc. Monroe, NC) using a Multidrop Combi (Thermo Scientific, Waltham, MA) dispenser. After incubation at 37 C and 5% CO2 for an overnight, 23 nL of compounds dissolved in DMSO, positive control or DMSO only were transferred by a Pintool station (Kalypsys, San Diego, CA). One ul of 1 uM (final concentration) of Retinol was added right after the compound addition by using a Flying Reagent Dispenser (FRD) (Aurora Discovery, San Diego, CA). After 6 hr incubation at 37 C and 5% CO2, 5 uL of CellTiter-Glo reagent (Promega Corporation, Madison, WI) was added to each assay plate using an FRD. Luminescence was quantified on a ViewLux plate reader (PerkinElmer, Waltham, MA) after 30 min incubation at room temperature.
Potency is the fitted concentration of half-maximal effect.

| Compound | Potency | activity change, negative = cytotoxicity |
| --- | --- | --- |
| CC1OC(=O)C(C)OC1=O (stereo not given) | inactive | – |
| COC(=O)C1=C(C)NC(COC(N)=O)=C(C(=O)OC(C)C)C1c1cccc(Cl)c1Cl (stereo not given) | inactive | – |
| CNCCCCOc1ccccc1Cc1ccccc1 | inactive | – |
| CC(C)Cc1ccc(C(C)C(=O)OCc2ccccn2)cc1 (stereo not given) | inactive | – |
| O=C(O)c1ccco1 | inactive | – |
| Cc1cccc(C)c1NC(=O)CN(CC(=O)O)CC(=O)O | inactive | – |
| C/C=C/C(=O)CC | – | -1.29% [at 19 µM] |
| COc1cc2nc(Cl)nc(N)c2cc1OC | inactive | – |
| C[C@@H](c1ncncc1F)C(O)(Cn1cncn1)c1ccc(F)cc1F (stereo not given in full) | inactive | – |
| C=C1C(=C/C=C2\CCC[C@]3(C)[C@@H]([C@H](C)/C=C/[C@@H](O)C4CC4)CC[C@@H]23)C[C@@H](O)C[C@@H]1O | inactive | – |
| O=C1CCC(=O)O1 | inactive | – |
| COc1cccc(N(C)C(=S)Oc2ccc3c(c2)CCCC3)n1 | inactive | – |
| Clc1ccc2c(c1)CCc1cccnc1C2=C1CCNCC1 | inactive | – |
| CCCCC1=NC2(CCCC2)C(=O)N1Cc1ccc(-c2ccccc2-c2nn[nH]n2)cc1 | inactive | – |
| CN1CCC(N(Cc2cccs2)c2ccccc2)CC1 | inactive | – |
| CC(C)CC(=O)C1C(=O)c2ccccc2C1=O | inactive | – |
| CN(C)c1ccc(C(c2ccccc2)c2ccc(N(C)C)cc2)cc1 | inactive | – |
| O=C(Nc1ccc(S(=O)(=O)N2CCOCC2)cc1)c1cc(Cl)ccc1NS(=O)(=O)c1ccc(Cl)s1 | inactive | – |
| O=C(O)CNCC(=O)O | – | -1.04% [at 8.39 µM] |
| CN(C)c1ccc(/C=C/c2ccc([N+](=O)[O-])cc2)cc1 | – | -0.286% [at 8.39 µM] |

| Compound | Potency | activity change, negative = cytotoxicity |
| --- | --- | --- |
| CC(C)OC(=O)C(C)N(C(=O)c1ccccc1)c1ccc(F)c(Cl)c1 (stereo not given) | inactive | – |
| OCCNCc1ccccc1 | inactive | – |
| Nc1c(CC(=O)O)cccc1C(=O)c1ccc(Br)cc1 | inactive | – |
| CCN(CC)CCNc1ccc(CNC=O)c2sc3ccc(OC)cc3c(=O)c12 | inactive | – |
| O=S(=O)(Oc1ccc(Cl)cc1)c1ccccc1 | inactive | – |
| CC1=CCCC(C)(C)C12CCC(C)O2 (stereo not given) | inactive | – |
| CC(C)Nc1ccc(NC(C)C)c2c1C(=O)c1ccccc1C2=O | 25.3 µM (active) | – |
| C[N+]1(C)CCC(OC(=O)C(O)(c2ccccc2)C2CCCC2)C1 (stereo not given) | inactive | – |
| COCCCN1CCC(NC(=O)c2cc(Cl)c(N)c3c2OCC3)CC1 | inactive | – |
| COc1cc2nc(N3CCN(C(=O)C4COc5ccccc5O4)CC3)nc(N)c2cc1OC (stereo not given) | inactive | – |
| C[N+](C)(C)CCOC(=O)CCC(=O)OCC[N+](C)(C)C | inactive | – |
| O=C(O)c1ccc(-n2nc(-c3ccccc3O)nc2-c2ccccc2O)cc1 | inactive | – |
| CC(=O)OC[C@H]1O[C@@H](n2ncc(=O)[nH]c2=O)[C@H](OC(C)=O)[C@@H]1OC(C)=O | inactive | – |
| NCc1ccccc1Sc1ccccc1CO | inactive | – |
| Cc1cc(C(=O)O)ccc1[N+](=O)[O-] | inactive | – |
| CCCCC(CC)COC(=O)COc1ccc(Cl)cc1Cl (stereo not given) | inactive | – |
| CCCCCCOC(=O)NC(=N)c1ccc(NCc2nc3cc(C(=O)N(CCC(=O)OCC)c4ccccn4)ccc3n2C)cc1 | inactive | – |
| CCOC(=O)C(O)c1ccccc1 (stereo not given) | inactive | – |
| COc1cc(Cl)ccc1Oc1ccc(Cl)cc1Cl | inactive | – |
| NS(=O)(=O)c1ccc(N2CCCCS2(=O)=O)cc1 | inactive | – |
